# High-throughput results (PubChem BioAssay)
# An excerpt weighted towards active compounds, which were near 7.3% of everything screened.
# FMDV antiviral – antivirals against foot and mouth disease virus | FMDV antiviral cell-based qHTS | Potency, µM (doses to about 57.9 µM), inactives show at the highest dose activity change, negative = inhibition, hits mostly inhibitors | hit rate 1.2% among 410,000 | AID 1159524; calls by dose curve; tested in HEK293T cells; note: read-out not given here; potency is the fitted concentration of half-maximal effect; nearly all actives have a fitted effect of over 45% in size
# Vaccinia mCherry – inhibitors of vaccinia virus infection (mCherry reporter signal); hit rate 0.63% among 310,000; Vaccinia virus mCherry reporter infection, fluorescence; Potency, µM (top dose mostly 36.5 µM), for inactives: top-dose activity change, negative = inhibition, usual class: inhibitors; calls by dose curve; tested in A549 cells; note: potency is the fitted concentration of half-maximal effect; nearly all actives have a fitted effect of over 35% in size
# HCV inh – inhibitors of hepatitis C virus infection. hit rate 3.4% among 340,000. AID 651820. Potency, µM (doses to about 41.8 µM), for inactives: at the top dose activity change, negative = inhibition, most hits filed as inhibitors. Huh7.5.1 HCVcc-Cre infection, luciferase reporter, 44 h; active = well fitted inhibition curve with a large enough effect; inconclusive = small, poorly fitted or top-dose-only effect, or another doubt; inactive = no such curve, though single readings can be large or run the other way; note: potency is the fitted concentration of half-maximal effect
#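 Cells seeded at 1,000/well and cultured 4 h, then compounds added followed by HCVcc-Cre virus (~0.5 moi). After 44 h further culture, luciferase substrate was added, plates held 15 min at room temperature, and luminescence read for 15 sec.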
# Vaccinia Venus – inhibitors of vaccinia virus (Venus reporter); Vaccinia virus Venus reporter expression, fluorescence; hit rate 0.46% among 330,000; AID 720580; Potency, µM (highest dose often 36.5 µM), inactives show at the highest dose activity change, negative = inhibition, actives largely listed as inhibitors; calls by dose curve; tested in A549 cells; note: potency is the fitted concentration of half-maximal effect; nearly all actives have a fitted effect of over 30% in size
# HCMV inh – blocks human cytomegalovirus replication; HFF cells, HCMV-luciferase reporter, 72 h; active compounds read low; activity change, negative = inhibition, % at 57.5 µM; hit rate 4.5% among 410,000; AID 1259415; in the data active = activity change below about -60%; inconclusive = no clear call, values can overlap the other calls; inactive = above about -39%
#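 Screen run at 2 compound doses on HFFs infected with reporter HCMV, MOI 1 PFU/cell. Luciferase activity from cell lysates at 72 h post infection gave inhibition relative to buffer-only and Salinomycin wells.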
# An asterisk follows results filed as active; i = inactive; ? = inconclusive; . = not tested or not shown; [ ] = remark or other dose. % is set by controls: 0 for no effect and ±100 for the full control effect.
SMILES,FMDV antiviral,Vaccinia mCherry,HCV inh,Vaccinia Venus,HCMV inh
COc1ccc(S(=O)(=O)n2nc(C)c(S(=O)(=O)N3CCCCC3)c2C)cc1,7.3%,-16.3%,.,-10.3%,3.0
Brc1ccc(C[n+]2ccccc2)cc1,1.3%,-16.0%,7.94µM*,-18.9%,-3.3
c1ccc(CNc2nc3ccccc3[nH]2)cc1,.,-21.6%,9.2%,-15.4%,88.3
COc1ccc(Cn2ccc3nc(C)c(C(=O)NCc4ccc(C)cc4)cc3c2=O)cc1,?,-14.1%,.,-10.3%,-2.9
C/C(N)=C(/C#N)C(=O)COC(=O)Cc1coc2ccc3ccccc3c12,4.9%,-4.2%,-22.1%,-1.7%,-68.3*
O=C(CN1CCCCC1)N1c2ccccc2CCc2ccccc21,?,.,-2.6%,-24.4%,-13.9
CCOC(=O)c1c(NC(=O)CSc2ncccn2)sc2c1CCN(Cc1ccccc1)C2,?,.,?,.,29.3
O=C(Cc1coc2cc(O)ccc12)N1CCN(S(=O)(=O)c2ccc(Br)cc2)CC1,?,.,11.2µM*,.,-32.7
Cc1cc(/C=N/NC(=O)CC#N)c(C)n1-c1ccc([N+](=O)[O-])cc1,-14.0%,i,-26.8%,-0.4%,-91.1*
CNC(=O)c1ccc(-c2cc3onc(-c4ccccc4)c3c(=O)n2C)cc1,-5.5%,-10.6%,?,?,-2.7
CCOC(=O)c1ccc(N=c2sc(C(=O)OC)cc(=O)n2-c2ccc(C(=O)OCC)cc2)cc1,20µM*,i,10µM*,-12.1%,195.0
COC(=O)c1ccc(NC(=O)c2cccc(N3C(=O)C4C5C=CC(C6CC56)C4C3=O)c2)cc1 (centres undefined),?,-16.0%,5.01µM*,-14.7%,-39.9
O=C(Nc1ccc(Oc2ccccc2)cc1)C1CCN(c2c3c(nc4ncnn24)CCC3)CC1,8.91µM*,.,25.1µM*,.,-100.8*
Cc1ccc(CN2CCN(C(=O)CC(C)C)CC2)cc1,-15.2%,.,3.4%,.,10.1
CC(C)(C)OC(=O)NCCCCCc1cn([C@@H](CO)C(=O)NCCCCCCCCCCC(=O)N2CCN(C(=O)OC(C)(C)C)CC2)nn1,7.08µM*,?,?,?,-95.3*
Oc1ccc(/C=N/Nc2ccc(C(F)(F)F)cn2)cc1,35.7%,-25.9%,?,0.0%,17.5
Cc1cccc(-c2n[nH]c(=S)n2/N=C/c2ccco2)c1,19.7%,.,13.0%,.,-22.3
COc1ccc(CCNC(=O)CCCN2C(=O)c3ccccc3C2=O)cc1,0.7%,-2.1%,-2.2%,2.7%,-81.4*
Cn1c(=O)c2c(nc(Oc3ccccc3N)n2C)n(C)c1=O,19.4%,.,6.0%,.,15.3
COc1ccc(-n2c(=O)c(-c3ccc(Cl)cc3)nc3cnc(N(C)C)nc32)cc1,-11.2%,.,.,.,.
COc1ccc(NC(=O)c2cc(N3C(=O)C4C5CCC(C5)C4C3=O)ccc2Cl)c(OC)c1 (centres undefined),4.0%,i,-6.4%,-9.1%,-21.3
CC(=O)/C(=N\Nc1ccccc1Cl)Sc1nnc(-c2ccccc2)n1-c1ccccc1,-18.2%,-6.7%,?,0.0%,-61.4*
CCOc1ccc(NC(=O)Cn2cc(C(=O)c3ccc(F)cc3)c(=O)c3cc4c(cc32)OCO4)cc1,-22.8%,-18.7%,.,-26.5%,70.1
CCOc1ccc(-c2nonc2NC(=O)COc2ccccc2)cc1,24.9%,-6.3%,.,-11.6%,-7.9
O=c1[nH]c(NNC(=S)NCc2ccccc2)nc2c1C1(CCCCC1)Cc1ccccc1-2,-23.0%,.,12.2%,.,-62.3*
SMILES,FMDV antiviral,Vaccinia mCherry,HCV inh,Vaccinia Venus,HCMV inh
CCN1CCCC1CNCc1cc2ccc(SC)cc2nc1-c1cc(OC)ccc1OC (centres undefined),-1.8%,9.3%,.,27.4%,.
CCS(=O)(=O)N1CC(=O)N(c2cc(C)ccc2C)C(C)(C(=O)NC2CCCCC2)C1 (centres undefined),-4.0%,-9.3%,.,-8.5%,0.0
COCCn1c(=O)[nH]c(=O)c2cc(C(=O)c3cc(Cl)ccc3O)cnc21,-9.3%,-3.8%,1.78µM*,-4.0%,.
COc1cccc(NC(=O)CCN2CCN(c3ccccc3)CC2)c1,-25.6%,-3.0%[7.34 µM],.,-7.2%[7.34 µM],-75.4*
c1ccc(C(c2ccccc2)N2CCN(c3nc4ccccc4n4cnnc34)CC2)cc1,28.2µM*,-7.0%,?,-17.3%,-99.1*
Cc1cc(C)n(-c2nc(NC(C)C)nc(NC(C)C)n2)n1,-0.4%,-17.4%,?,-15.4%,11.2
CCOc1ccc(NC(=O)N(Cc2c[nH]c3ccccc23)C2CCCCCC2)cc1,45.4%,1.2%[7.34 µM],.,1.0%[7.34 µM],104.1
CCCC[C@H]1COCCS(=O)(=O)N1Cc1ccc(C)cc1,-14.7%,?,-18.3%,2.24µM*,?
COc1ccc(-c2csc(Nc3ccc(S(N)(=O)=O)cc3)n2)cc1,?,.,5.01µM*,.,-29.6
O=C(c1ccc(CS(=O)Cc2ccc(Cl)cc2)o1)N1CCN(C2CCCCC2)CC1 (centres undefined),-9.8%,-15.8%,.,-16.1%,13.8
